Most compounds without a hit are left out; they make up all but 9.3% or so of the library.
NPC1 promoter act: activators of NPC1 promoter | Huh7 NPC1 promoter luciferase reporter, 24 h | Potency, µM (highest dose often 9.22 µM), inactives show at the top dose activation, actives largely listed as activators | actives 2.4% (n = 320,000); also: % of control where 0% means no effect; nearly all actives have a fitted effect of over 60% in size
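Readout is luciferase luminescence, reflecting NPC1 promoter activation in stably transfected Huh7 cells after 24 h compound exposure at 37 °C in reduced-serum medium with 10% FBS.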
SMN2 splice up: increases expression of the SMN2 splice variant; Potency, µM (series often up to 46.1 µM), for the others: at the top dose activity change, positive = activation, actives largely listed as activators; actives 2.8% (n = 210,000); AID 1458; HEK293 SMN2-luciferase splicing reporter, luminescence, 30-36 h; also: % of control where 0% means no effect; nearly all actives have a fitted effect of over 55% in size
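qHTS luciferase splicing reporter: luminescence rises when SMN2 exon 7 is included in transfected HEK293 cells. Compound exposure lasted 30-36 h at 37C, with 4.5 mM final sodium butyrate as control, followed by a ONE-Glo read.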
ELG1 genotoxic: genotoxicity induction in ELG1-luciferase HEK293T cells | HEK293T ELG1-luciferase reporter, luminescence, 16 h | Potency, µM (series often up to 46 µM), inactives show at the top dose activity change, positive = activation, usual class: activators | actives 1.3% (n = 330,000) | AID 504466; also: % of control where 0% means no effect; nearly all actives have a fitted effect of over 60% in size
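HEK293T cells expressing luciferase-tagged ELG1 were exposed to compound or DMSO vehicle for 16 hr at 37 °C and 5% CO2. Luciferase activity was then measured with ONE-Glo after 30 min at room temperature.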
FLuc counter: inhibits or activates purified firefly luciferase, miR-21 counter-screen. purified FLuc, Km substrates, luminescence inhibition. Potency, µM (highest dose often 57.5 µM), without a hit: at the top dose activity change, negative = inhibition, most hits filed as inhibitors. actives 6.9% (n = 360,000). AID 588342;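 also: plate controls were vehicle for no effect and reference inhibitor for full effect; nearly all actives have a fitted effect of over 55% in size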
Target sequence (P08659 whole entry, looked up): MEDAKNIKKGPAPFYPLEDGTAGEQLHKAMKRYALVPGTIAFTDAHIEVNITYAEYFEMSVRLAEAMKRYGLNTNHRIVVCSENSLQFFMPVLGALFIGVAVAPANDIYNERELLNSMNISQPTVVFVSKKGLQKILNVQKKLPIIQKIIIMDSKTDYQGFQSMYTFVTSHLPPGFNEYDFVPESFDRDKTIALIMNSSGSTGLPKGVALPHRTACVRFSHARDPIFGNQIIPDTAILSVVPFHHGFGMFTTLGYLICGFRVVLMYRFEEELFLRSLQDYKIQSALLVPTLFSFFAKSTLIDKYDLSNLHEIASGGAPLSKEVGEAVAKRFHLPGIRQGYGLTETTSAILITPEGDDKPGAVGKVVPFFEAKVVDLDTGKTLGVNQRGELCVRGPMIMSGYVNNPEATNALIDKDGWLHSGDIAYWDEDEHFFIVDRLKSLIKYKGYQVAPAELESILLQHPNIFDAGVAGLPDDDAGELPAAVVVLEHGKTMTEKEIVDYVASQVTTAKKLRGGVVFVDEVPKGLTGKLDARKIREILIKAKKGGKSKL
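Biochemical qHTS of compounds, final roughly 60 µM downward over six points, against 10 nM purified firefly luciferase using Km concentrations of substrates (10 uM D-luciferin, 10 uM ATP) in Tris acetate pH 7.5 buffer; luminescence output.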
Rab9 prom act: activators of Rab9 promoter | Huh7 Rab9 promoter-luciferase reporter, luminescence, 24 h | Potency, µM (top dose mostly 9.22 µM), for inactives: at the highest dose activation, negative = inhibition, usual class: activators | actives 2.8% (n = 320,000) | AID 485297; also: % of control where 0% means no effect; nearly all actives have a fitted effect of over 60% in size
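Huh7 cells stably carrying Rab9 promoter–luciferase reporter, plated 1500 cells/well, compound added after 2 h and incubated 24 h at 37 °C; luciferase luminescence then read after 10 min with detection reagent.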
ELG1 repair inh: inhibitors of ELG1-dependent DNA repair in HEK293T cells; Potency, µM (top dose mostly 46.1 µM), for inactives: at the top dose activity change, negative = inhibition, hits mostly inhibitors; actives 2.3% (n = 330,000); HEK293T ELG1-luciferase reporter, luminescence, 16 h; DNA damage induced by 5-fluorouridine; also: % is scaled to controls: 0 for no effect and ±100 for the full control effect; nearly all actives have a fitted effect of over 55% in size
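5-Fluorouridine DNA damage + compound/DMSO, 2,000 cells/well, 16 h, 37 °C/5% CO2. ONE-Glo, 30 min RT, luminescence. Readout = decrease in reporter signal.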
Numbers without * were called inactive; ? = inconclusive; / = no result given; [ ] = dose if it differs, or a comment. Calls follow the shape of the dose curve; as a rule, active = well fitted curve in the direction sought with a large enough effect; inconclusive = small, poorly fitted or top-dose-only effect, or another doubt; inactive = no such curve, though single readings can be large; an effect the other way counts as inactive or inconclusive. Potency is read from the fitted curve at half-maximal effect.

SMILES | NPC1 promoter act | SMN2 splice up | ELG1 genotoxic | FLuc counter | Rab9 prom act | ELG1 repair inh
CCCCOC(=O)c1ccc(Nc2ccc([N+](=O)[O-])cn2)cc1 | 4% | 12%[1.84 µM] | -2% | 2% | -1% | 4%
Cc1ccc(C)c(CN2C(=O)c3ccccc3S(=O)c3ccc(C(=O)N4CCN(c5ccccc5F)CC4)cc32)c1 (stereo not given) | / | 0.63µM* | / | -2% | / | /
Cc1cc(Nc2ccccc2)nc(N2CCOCC2)n1 | 10% | 3% | 15% | -15% | 16% | 22%
N/C(=N\OC(=O)Cc1ccccc1)c1cccc(Br)c1 | 0% | 6% | 8% | 17µM* | 1% | ?
CC1CCCC(C)N1C(=O)c1cc(-c2ccc3c(c2)OCO3)on1 (stereo not given) | 2µM* | / | -1% | 11µM* | 2µM* | ?
c1ccc(-c2nc(-c3ccccn3)no2)cc1 | 0.11µM* | 0.5µM* | ? | 0.54µM* | ? | ?
O=C(NCCCCCCNC(=O)N1CCCCCC1)N1CCCCCC1 | 9% | 1% | 2% | -2% | 3% | 6%
O=C(Nc1ccccc1Cl)c1cc2ccccc2o/c1=N\O | 3.2µM* | / | 16µM* | 2.1µM* | 2.5µM* | ?
Cc1ccc2oc(C(=O)Nc3nnc(C)s3)c(C)c2c1 | 3.2µM* | 16µM* | 5.8µM* | 1.7µM* | 1.4µM* | ?
O=C(CCC(=O)N1CCN(c2ccccn2)CC1)Nc1nnc(C(F)(F)F)s1 | -5% | / | -3% | 1% | -1% | -9%
O=C(Nc1nnc(C2CCCO2)s1)c1cccs1 (stereo not given) | 29% | 13µM* | ? | ? | 15% | ?
COCCCNC(=O)C(=O)NC1CCCCC1C (stereo not given) | -2% | 0% | 1% | 0% | -2% | 8%
O=C(CSc1nnc(Nc2ccccc2)s1)Nc1cccc(S(=O)(=O)N2CCCCC2)c1 | 3% | -22% | -1% | 12µM* | -5% | ?
CCOc1ccc(C(=O)NCC(c2ccc3c(c2)OCO3)N2CCOCC2)cc1 (stereo not given) | / | / | / | -2% | / | /
Nc1c(C(=O)NCc2ccc(F)cc2)c2nc3ccccc3nc2n1CCCN1CCOCC1 | -2% | -17% | -14% | 4% | -1% | ?
Cc1ccc(S(=O)(=O)NCc2ccc3c(c2)OCO3)cc1C | -4% | / | -1% | 1% | 0% | -8%
CC(C#Cc1ccc2c(c1)COc1c3ccccc3nn1-2)OC(C)(C)C (stereo not given) | ? | / | 12% | 11µM* | ? | ?
O=C(NC(=S)Nc1ccc(F)cc1)c1ccc2c(c1)OCCO2 | 0.63µM* | ? | ? | 1.9µM* | 0.5µM* | ?
CCCNC(=O)c1cccc(COc2ccccc2OC)c1 | 1.4µM* | 14µM* | ? | 5.4µM* | 3.5µM* | ?
Cc1nn(CCc2n[nH]c(=S)n2C2CCCCC2)c(C)c1Br | 0% | ? | -3% | 10% | 3% | -2%
Cc1csc(NC(=O)CSc2nnc(NC(=O)COc3ccccc3)s2)n1 | 6% | 26% | 8% | 2.1µM* | 12% | 23%
COCCCn1c(=O)c2ccccc2n(Cc2ccccc2C)c1=O | -7% | / | 2% | -4% | 1% | -6%
N#Cc1c(/N=C/c2ccc(Br)s2)sc2c1CCC2 | ? | 7.9µM* | ? | 1.9µM* | ? | ?
O=c1oc2ccccc2c(N2CCCC2)c1CN1CCCC1 | -2% | -8% | 11% | 0% | -9% | -3%
COc1ccc(Oc2nnnn2-c2ccccc2)cc1 | 1% | 1% | 16% | ? | -4% | ?
SMILES | NPC1 promoter act | SMN2 splice up | ELG1 genotoxic | FLuc counter | Rab9 prom act | ELG1 repair inh
CCOC(=O)c1sc(=NC(=O)/C=C/c2ccccc2)n(C)c1C | ? | 30% | 15% | -7% | 1.6µM* | ?
Cc1cc(C(=O)COC(=O)c2ccccc2O)c(C)n1CC1CCCO1 (stereo not given) | -27% | / | -9% | 0.085µM* | -29% | ?
Cc1ccc(CCNC(=O)c2c(C)nn(-c3ccc(F)cc3)c2-n2cccc2)cc1 | / | / | / | 3% | / | /
O=C(CSc1nc2ccc(Cl)cc2[nH]1)Nc1ccc2c(c1)CCC2 | 0% | / | 0% | -6% | -1% | -2%
CN(C)S(=O)(=O)c1ccc(NC(=O)c2ccccn2)cc1 | 2.5µM* | 11µM* | ? | 13µM* | 1.6µM* | ?
Cc1cccc(C(=O)NNC(=O)c2ccccc2O)c1 | 3.2µM* | / | ? | 21µM* | ? | ?
c1ccc2[nH]c(CCCc3nc4ccccc4[nH]3)nc2c1 | 7% | / | 1% | -1% | -2% | 3%
CCn1c(=O)[nH]c(=O)c2c(N)c(C(=O)c3ccccc3OC)sc21 | -3% | 4% | 11% | 0% | -5% | -21%
COc1ccccc1OCc1cc(C(=O)N2CCCC(OCc3cccnc3)C2)no1 (stereo not given) | 1.8µM* | / | 8.2µM* | 13µM* | 2.5µM* | ?
COc1cc(/C=N/NC(=O)c2cc3c(ccc4ccccc43)o2)cc(OC)c1O | -2% | / | 0% | 4.8µM* | -4% | ?
CN(C)CCN(Cc1cc2cc3c(cc2[nH]c1=O)OCO3)C(=S)NCc1ccco1 | -4% | / | 3% | 1% | -17% | 1%
Cc1ccccc1NCC(=O)N/N=C\c1ccc2c(c1)OCO2 | -5% | -5% | 4% | ? | 9% | 20%
O=C(O)c1ccccc1-c1cn2cc(Cl)ccc2n1 | 18% | 18% | -4% | 7.6µM* | ? | ?
O=C(CCCc1ccccc1)c1ccccc1 | 1.6µM* | / | ? | 0.76µM* | 1.4µM* | ?
Cc1ccc(NC(=O)C(=O)NCC2CCCN2S(=O)(=O)c2cccs2)c(C)c1 (stereo not given) | -1% | / | -7% | 2% | -2% | -14%
N#Cc1cccc(NC(=O)CNc2cccc(S(=O)(=O)N3CCCCC3)c2)c1 | -2% | / | -7% | -12% | -1% | ?
CCN1CCN(C(=O)CN2C(=O)c3cccc4cccc2c34)CC1 | -3% | -15% | -1% | -1% | 1% | 1%
CCC1C(=O)n2nc(-c3ccccc3)cc2N=C1C (stereo not given) | ? | 13µM* | ? | 13µM* | 2.8µM* | ?
CCOC(=O)C1=C(O)c2ccccc2C(=O)/C1=C\c1ccc(C)cc1 | 0% | -34% | 7% | 6.7µM* | 14% | ?
O=C(/C=C\Nc1ccccn1)c1ccccc1 | 0.63µM* | 2µM* | 0.52µM* | 0.67µM* | 0.35µM* | ?
CCc1nc(SCc2cccnc2)[nH]c(=O)c1C | 11% | -7% | 3% | 0% | 0% | 28%
COc1ccccc1N1CCN(C(=O)CNC(=O)c2cn(-c3ccccc3OC)c(=O)c3ccccc23)CC1 | 7% | 9% | 7% | 6.7µM* | 22% | 27%
